Hits are enriched below; roughly 3.4% of the tested compounds scored in any of these assays.
Mito fusion act = mitochondrial division inhibition or fusion activation. Potency, µM (series often up to 46.1 µM), for the others: top-dose growth rescue (activation), hits mostly activators. S. cerevisiae fusion-defective mutant growth rescue, CellTiterGlo 48 h. 320,000 tested, 0.23% active; further: % of control where 0% means no effect; nearly all actives have a fitted effect of over 45% in size
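Luminescent cell viability in 1536-well qHTS format served as the measure of rescued growth in ts fusion-mutant S. cerevisiae cultured on non-fermentable YPEG for 48 hours at 37C.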
VDR inhibitor = vitamin D3 receptor (human) inhibition; P11473; VDR-SRC2-3 peptide fluorescence polarization, 2 h; Potency, µM, without a hit: max response, negative = inhibition, actives largely listed as inhibitors; 400,000 tested, 0.93% active; further: on the % scale 0 is the no-effect control and ±100 the full control effect
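Fluorescence polarization assay of small-molecule disruption of VDR binding to coregulator peptide SRC2-3. Compounds and controls pin-transferred, then read after 2 h incubation at ambient room temperature.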
GCN5L2 inh = inhibitors of human GCN5L2 histone acetyltransferase | AID 504327 | Potency, µM (titrated, usually from 58.9 µM), inactives show top-dose activity change, negative = inhibition, actives largely listed as inhibitors | GCN5L2 HAT assay, ThioGlo1 CoA-SH fluorescence | 390,000 tested, 0.21% active; further: on the % scale 0 is the no-effect control and ±100 the full control effect
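qHTS, 1536-well. 20nM enzyme, pH 7.5 HEPES/EDTA/Tween-20 buffer; 15 min compound preinc., RT. Start: 75uM H3(1-25), 70uM AcCoA, 50uM ThioGlo1. Read Ex340/Em540 at t=0 (autofluorescence flag) and t=20 min.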
PLK1 PBD inh = PLK1 (human) polo-box domain binding inhibition; Plk1 PBD binding of FITC phosphopeptide, fluorescence polarization; P53350; 360,000 tested, 2.8% active; Potency, µM, inactives show max response, negative = inhibition, usual class: inhibitors; further: series mostly up to about 57 µM; on the % scale 0 is the no-effect control and ±100 the full control effect; nearly all actives have a fitted effect of over 65% in size
PKM2 activator = activators of human pyruvate kinase M2. Potency, µM (doses to about 57.5 µM), for the others: top-dose activation, hits mostly activators. purified PKM2, Kinase-Glo ATP luminescence, activation; response scale: 0% is enzyme alone, no compound. P14618. 260,000 tested, 0.34% active; further: on the % scale 0 is the no-effect control and ±100 the full control effect; nearly all actives have a fitted effect of over 55% in size
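ATP formation by purified human PK-M2, quantified via coupled luciferase luminescence after 1 h at room temperature with 0.1 mM ADP and 0.5 mM PEP final.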
GLS inhibitor = glutaminase GLS (human) inhibition; O94925; GLS enzymatic activity, qHTS titration; Potency, µM (highest dose often 45.5 µM), for inactives: top-dose activity change, negative = inhibition, hits mostly inhibitors; 410,000 tested, 0.21% active; further: on the % scale 0 is the no-effect control and ±100 the full control effect
Target sequence (O94925 whole entry, looked up): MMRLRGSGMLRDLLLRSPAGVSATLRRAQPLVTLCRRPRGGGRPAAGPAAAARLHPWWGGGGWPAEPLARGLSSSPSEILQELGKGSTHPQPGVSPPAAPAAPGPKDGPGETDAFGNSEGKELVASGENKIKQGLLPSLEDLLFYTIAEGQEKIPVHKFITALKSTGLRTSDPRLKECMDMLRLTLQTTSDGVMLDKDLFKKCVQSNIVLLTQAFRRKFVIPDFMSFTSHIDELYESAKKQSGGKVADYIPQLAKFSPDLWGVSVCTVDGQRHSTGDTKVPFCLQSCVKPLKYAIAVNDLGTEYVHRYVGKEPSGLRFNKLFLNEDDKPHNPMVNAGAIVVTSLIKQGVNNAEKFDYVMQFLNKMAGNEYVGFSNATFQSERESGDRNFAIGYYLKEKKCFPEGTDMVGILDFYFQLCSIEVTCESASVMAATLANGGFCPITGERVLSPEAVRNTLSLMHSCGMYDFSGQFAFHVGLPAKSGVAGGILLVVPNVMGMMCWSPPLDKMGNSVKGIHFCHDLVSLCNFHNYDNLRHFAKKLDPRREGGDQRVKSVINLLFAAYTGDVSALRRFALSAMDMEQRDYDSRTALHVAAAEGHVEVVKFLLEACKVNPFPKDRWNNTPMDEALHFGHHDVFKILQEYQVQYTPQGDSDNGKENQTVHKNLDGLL
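Enzyme dispensed in phosphate buffer (45 mM, pH 8.2, 0.02% Tween-20), compounds pinned in, then 1 mM L-glutamine solution and the glutamate oxidase–HRP–Amplex Red mix added; fluorescence read immediately and again after 30 min at room temperature.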
* hit, by the source's call; ! = a repeat was not active. The call rests on the fitted dose curve; in most records, active means well fitted curve in the direction sought with a large enough effect; inconclusive means small, poorly fitted or top-dose-only effect, or another doubt; inactive means no such curve, though single readings can be large; an effect the other way counts as inactive or inconclusive. Potency means the concentration at half of the fitted maximal effect.

Cn1nc(C(=O)NCc2ccc(F)cc2)cc1C(=O)NCc1ccc(F)cc1 was read as Mito fusion act -12%, VDR inhibitor -2%, GCN5L2 inh -2%, PLK1 PBD inh -1% and GLS inhibitor -6%.
COc1ccc(Cl)cc1-c1n[nH]c(=S)n1C1CCCCC1 was read as Mito fusion act 5%, VDR inhibitor -5%, GCN5L2 inh -4%, PLK1 PBD inh -2%, PKM2 activator 2% and GLS inhibitor 4µM*.
For COc1ccc(N2CCN(C(c3ccccc3)c3nnnn3Cc3ccccc3)CC2)cc1 (stereo not given) the results were VDR inhibitor 0%.
For Cc1ccc(Nc2nnc(SCC(=O)c3ccc(Br)s3)s2)c(C)c1 the results were Mito fusion act inconclusive, VDR inhibitor 0%, GCN5L2 inh -2%, PLK1 PBD inh 13%, PKM2 activator 0% and GLS inhibitor 13%.
For CC1=CC(=O)C=C(C)C1=NOC(=O)c1cccc([N+](=O)[O-])c1 the results were Mito fusion act 1%, VDR inhibitor 3%, GCN5L2 inh 3%, PLK1 PBD inh 9.5µM*, PKM2 activator 12% and GLS inhibitor 41%.
For Cc1cc(NC(=O)c2ccco2)c(=O)n(Cc2cccc(C(F)(F)F)c2)c1 the results were Mito fusion act 11%, VDR inhibitor -9%, GCN5L2 inh -8%, PLK1 PBD inh -10%, PKM2 activator 4% and GLS inhibitor -13%.
Screening CC1CCN(C2=C(NS(=O)(=O)c3ccc(Cl)cc3)C(=O)c3ccccc3C2=O)CC1 returned Mito fusion act 16µM*, VDR inhibitor -9%, GCN5L2 inh -17%, PLK1 PBD inh -10%, PKM2 activator -10% and GLS inhibitor 9%.
`CC1(C)CC2/C(CO)=C/C=C/[C@](C)(O)CC[C@]21O` (stereo not given in full) gave VDR inhibitor -3% and GCN5L2 inh 5%.
Screening COc1ccc(NC(=O)CSc2ncn(-c3ccccc3)n2)cc1Cl returned Mito fusion act 6%, VDR inhibitor 2%, GCN5L2 inh -4%, PLK1 PBD inh -10%, PKM2 activator 14µM* and GLS inhibitor 0%.
For COc1cccc2cc(C(=O)CS(=O)(=O)c3ccc(C(C)(C)C)cc3)c(=O)oc12 the results were Mito fusion act -1%, VDR inhibitor -8%, GCN5L2 inh -26%, PLK1 PBD inh 7.5µM* and GLS inhibitor 4%.
`O=C(CN1CCOCC1)Nc1cc(C(F)(F)F)ccc1Cl` gave Mito fusion act inconclusive, VDR inhibitor inconclusive, GCN5L2 inh -6%, PLK1 PBD inh 21µM*, PKM2 activator 0% and GLS inhibitor -14%.
Screening COc1cccc(NC(=O)CSc2nn3c(=O)c(C)nnc3s2)c1 returned Mito fusion act 0%, VDR inhibitor 14%, GCN5L2 inh -1%, PLK1 PBD inh -1%, PKM2 activator 15% and GLS inhibitor 3%.
Screening COc1ccc(C)cc1S(=O)(=O)NCC(c1cccnc1)N1CCc2ccccc2C1 (stereo not given) returned Mito fusion act -14%, VDR inhibitor -7%, GCN5L2 inh -1%, PLK1 PBD inh -21%, PKM2 activator 11µM* and GLS inhibitor 5%.
`Cc1ccccc1-c1cncnc1NCc1ccccc1` gave VDR inhibitor -16% and GCN5L2 inh -14%.
CCN(CC)S(=O)(=O)c1ccc(N2CCOCC2)c(NC(=S)NC(=O)c2ccco2)c1 was read as Mito fusion act 5%, VDR inhibitor inconclusive, GCN5L2 inh -15%, PLK1 PBD inh 24µM*, PKM2 activator -2% and GLS inhibitor -21%.
`COC(=O)Cc1nnc(SCC(=O)Nc2ccccc2)c2ccccc12` gave Mito fusion act 29%, VDR inhibitor 79µM*, GCN5L2 inh inconclusive, PLK1 PBD inh -1% and GLS inhibitor 10%.
CC1=CC(C)(C)NC(=S)N1c1cccc2cc(S(=O)(=O)O)ccc12 was read as Mito fusion act 2%, VDR inhibitor -25%, GCN5L2 inh -20%, PLK1 PBD inh 27µM*, PKM2 activator 15% and GLS inhibitor 11µM*.
`COc1ccc(/C=C/C(=O)NC(=S)Nc2ccc(Br)cn2)cc1` gave Mito fusion act -5%, VDR inhibitor -13%, GCN5L2 inh -19%, PLK1 PBD inh -19% and GLS inhibitor 13%.
Screening CCCCCCCCCCCCC(O)C(=O)O (stereo not given) returned VDR inhibitor 0% and GCN5L2 inh -21%.
`COc1ccc(C)cc1S(=O)(=O)N1CCOCC1` gave Mito fusion act -3%, VDR inhibitor -25%, GCN5L2 inh 3%, PLK1 PBD inh 19µM*, PKM2 activator 10% and GLS inhibitor 0%.
Screening COc1ccc(S(=O)(=O)N2CCCC(C(=O)NCc3ccccc3)C2)cc1 (stereo not given) returned Mito fusion act -17%, VDR inhibitor 21%, GCN5L2 inh 0%, PLK1 PBD inh -24% and GLS inhibitor 0%.
COc1ccc(CCNC[C@H](O)COc2cccc(C)c2)cc1OC was read as GLS inhibitor 0%.
`Cc1nc(N=Nc2cc(S(=O)(=O)O)c3cc([N+](=O)[O-])cc(S(=O)(=O)O)c3c2)c(COP(=O)(O)O)c(C=O)c1O` gave Mito fusion act -3%, VDR inhibitor 40µM*! and GCN5L2 inh inconclusive.
COc1ccc(NS(=O)(=O)c2cc(NC(=O)c3ccc(C)o3)ccc2N2CCCCC2)cc1 was read as Mito fusion act 21%, VDR inhibitor -5%, GCN5L2 inh -9%, PLK1 PBD inh -8%, PKM2 activator -4% and GLS inhibitor 20%.
Screening COC(=O)[C@@]1(C)[C@H]2C(=O)N(C)C(=O)[C@H]2[C@H]2CN=C(SCC(=O)c3ccccc3)N21 returned VDR inhibitor 32µM*, GCN5L2 inh -3%, PLK1 PBD inh 24µM* and GLS inhibitor 7%.
`CC(C)CC1C(=O)N(Cc2cn(CCC3OCCCO3)nn2)CCS(=O)(=O)N1Cc1ccc(-c2ccc(Cl)nc2)cc1` (stereo not given) gave PLK1 PBD inh -6% and GLS inhibitor -8%.
`Cc1ccc(OCC(=O)NCCNC(=O)c2cnccn2)cc1C` gave Mito fusion act 8%, VDR inhibitor -5%, GCN5L2 inh -2%, PLK1 PBD inh 2%, PKM2 activator -4% and GLS inhibitor -8%.
Screening COC(=O)/C(C#N)=C(/Nc1ccc(F)c(Cl)c1)C(F)(F)F returned Mito fusion act -9%, VDR inhibitor -13%, GCN5L2 inh -5%, PLK1 PBD inh -5%, PKM2 activator -1% and GLS inhibitor 2%.
COCCOC(=O)c1c(C)n(C)c2ccc(OC(=O)c3c(OC)cccc3OC)cc12 was read as Mito fusion act 2%, VDR inhibitor inconclusive, GCN5L2 inh -16%, PLK1 PBD inh 9.5µM* and GLS inhibitor -30%.
CC1=C(C(=O)N(C(C)C)C(C)C)CC(CC(=O)NCc2ccco2)C(=O)N1Cc1ccc(F)cc1 (stereo not given) was read as PLK1 PBD inh -5% and GLS inhibitor -8%.
